Cycloheximide cs – counter-screen for Shiga toxin inhibitors: cycloheximide protein synthesis inhibition | max response, % | AID 2314 | cell reporter, cycloheximide protein synthesis inhibition counterscreen | hit rate 12% among 300,000; in the data active = max response mostly above about 13%, no sharp cut-off; inactive = mostly below about 14%; note: read at 38.3 µM for the half of the compounds with a filed dose; 0% is about no effect
MARV entry inh – inhibitors of Marburg virus binding or cell entry; hit rate 1.8% among 300,000; AID 540276; Potency, µM (top dose mostly 37.8 µM), for inactives: at the highest dose activity change, negative = inhibition, hits mostly inhibitors; Marburg virus pseudotyped entry inhibition, cell reporter; calls by dose curve; tested in HEK293 cells; note: potency is the fitted concentration of half-maximal effect; % is set by controls: 0 for no effect and ±100 for the full control effect
Shiga toxin inh – inhibitors of Shiga toxin in Vero cells. AID 2315. inhibition, % at 38.7 µM. Vero cells, Shiga toxin protein synthesis inhibition reporter. hit rate 9.2% among 290,000; in the data active = inhibition mostly above about 28%, no sharp cut-off; inactive = mostly below about 43%; note: 0% is about no effect
LASV entry inh – blocks Lassa virus binding to or entry into cells; AID 540256; Lassa virus pseudotype entry inhibition, cell reporter; hit rate 1.2% among 300,000; Potency, µM (highest dose often 37.9 µM), without a hit: at the highest dose activity change, negative = inhibition, hits mostly inhibitors; calls by dose curve; tested in HEK293 cells; note: potency is the fitted concentration of half-maximal effect; % is set by controls: 0 for no effect and ±100 for the full control effect; nearly all actives have a fitted effect of over 50% in size
* hit, by the source's call; ? = inconclusive; / = no result shown; [ ] = dose if it differs, or a comment. Rows were chosen to be rich in hits. Some 12% of all compounds tested hit in one or more screens of this group.

SMILES	Cycloheximide cs	MARV entry inh	Shiga toxin inh	LASV entry inh
CCOC(=O)c1ccc(NC(=O)CC2SCCNC2=O)cc1 (stereo not drawn)	38*	9%	96*	44%
COc1ccccc1NS(=O)(=O)c1cc(NC(=O)c2cccs2)ccc1N1CCCCC1	1	5.8µM*	10	?
Cc1ccccc1OCCn1c(C)nc2ccccc21	-1	?	/	-17%[46.1 µM]
CC(c1ccon1)N(C)Cc1cn(C)nc1-c1cccc(Cl)c1 (stereo not drawn)	-1	-7%[46.1 µM]	-3	-1%
Cc1c(-c2nc(-c3cccnc3)no2)cccc1[N+](=O)[O-]	24*	?	38	-5%
Cc1ccc(CSCC(=O)Nc2ccccc2F)cc1	25*	29%[46.1 µM]	68*	-25%[46.1 µM]
COc1ccc(-n2nnnc2CNC(=O)C(=O)c2c[nH]c3ccccc23)cc1	/	7%[46.1 µM]	/	?
O=C(Nc1ccc(N2CCN(C(=O)c3ccco3)CC2)c(Cl)c1)c1cc2ccccc2o1	23*	?	52	?
Cc1cc(OCC(=O)Nc2nccs2)c2c(C)cc(=O)oc2c1	-1	/	2	/
COc1cc2c(cc1OC)C(c1ccc(Cl)cc1)=NCC2	1	/	17	/
COc1ccc(Cl)cc1S(=O)(=O)Nc1ncn[nH]1	-4	?	-7	23%
Oc1ccc2c3c1O[C@H]1c4oc5ccccc5c4C[C@@]4(O)C(C2)N(CC2CC2)CCC314 (stereo partly drawn)	/	10µM*	/	/
Cc1cccc(CC(=O)c2c[nH]c3ccccc23)c1	17	-34%[46.1 µM]	51*	13%[46.1 µM]
N#CCSc1nc(-c2ccccc2)cs1	30*	2%	50*	15%
N#Cc1ccc(NC(=O)COC(=O)CCNS(=O)(=O)c2ccccc2)cc1	45*	4%	12	-3%
CCCNC(=O)c1n[nH]c(=O)c2ccccc12	-6	25%	-14	-10%
COC(=O)C1CCCCN1C(=O)c1ccc2oc(C(C)C)nc2c1 (stereo not drawn)	27*	7%[46.1 µM]	57*	8%[46.1 µM]
O=C(Nc1ccc(C(=O)OCc2cc(=O)n3nc(C4CC4)sc3n2)cc1)c1cccc(Cl)c1	/	/	/	-2%[46.1 µM]
Cc1ccc(NC(=S)Nc2ccc3cn[nH]c3c2)cc1C	10	/	-3	/
CCOc1ccc(-c2cc3c(=O)n(Cc4nc(-c5ccc(OC(C)C)cc5)oc4C)ccn3n2)cc1Cl	/	24%[46.1 µM]	/	15%[46.1 µM]
Cc1[nH]c2ccc(C(=O)N3CCCCC3)cc2c1C	39*	?	107*	-20%
CC(=O)c1ccc(NC(=O)c2cn(-c3ccccc3)nc2-c2ccc(Br)cc2)cc1	/	/	/	6%[46.1 µM]
COCCNc1cnn(-c2ccccc2)c(=O)c1Cl	25*	25%[46.1 µM]	39*	6%[46.1 µM]
O=C(Nc1ccccc1)c1ccc2c(c1)OCCO2	41*	?	70*	?
COc1ccc(C2=NOC(C(=O)Nc3ccc4c(c3)OCCO4)C2)cc1OC (stereo not drawn)	11	13%[46.1 µM]	18	29%[46.1 µM]
SMILES	Cycloheximide cs	MARV entry inh	Shiga toxin inh	LASV entry inh
O=[N+]([O-])c1ccc(SCc2ccco2)cc1N1CCOCC1	29*	-16%[46.1 µM]	54*	13%[46.1 µM]
Cc1cc(C)c(S(=O)(=O)Nc2ccc(N(C)C)cc2)c(C)c1-n1cnnn1	43*	-5%[46.1 µM]	76*	?
COc1cccc(NC(=O)C2CCN(Cc3cnn(-c4ccccc4)c3-n3cccc3)CC2)c1	51*	?	73	?
Cc1cccc2c1-c1sc(C(=O)Nc3nccs3)cc1CO2	66*	/	118*	/
Cc1c(O)nc(SCC(=O)Nc2nccs2)n(-c2ccccc2F)c1=O	1	-1%	-2	?
COC[C@@H](O)[C@H]1OCc2cccc(OC)c2[C@H]1C=Cc1ccccc1	/	8%[14.2 µM]	/	/
Cc1nn(CC(=O)N2CCCC2)c(=O)c2cc3cc(F)ccc3n12	1	/	-4	/
O=C(/C=C/c1ccccc1F)N1CCN(c2ccccn2)CC1	17*	?	24	19%[46.1 µM]
CC(=O)Nc1cccc(NC(=O)CSc2nnc(NC(=O)c3ccco3)s2)c1	-4	-15%	-4	-1%
CCN1C(=O)[C@H]2[C@@H](c3ccc(Cl)cc3)N3C(=O)CN(CCOC)C(=O)[C@@]3(Cc3ccccc3)[C@H]2C1=O	1	/	-6	/
Cc1cc(=O)oc(C)c1C(=O)OCC(=O)c1ccc(Cl)cc1	35*	?	80*	-9%
O=C(Nc1ccc(F)cc1)N1CCN(c2ncccn2)CC1	-2	/	22	/
Cc1cc(S(=O)(=O)NCc2ccccc2)ccc1OCC(=O)NCc1ccccn1	-2	-5%[46.1 µM]	-10	?
Cc1c(Cl)cccc1NC(=O)CNC(=O)c1ccco1	-1	/	-3	/
CCOC(=O)C1(CC2CC2)CCN(C(=O)c2cc(C3CC3)nc3ccccc23)CC1	34*	0%[46.1 µM]	55*	4%
COc1ccc(/C(=N\Nc2ccccc2C(=O)O)c2ccccc2)cc1	29*	/	169*	/
COc1ccccc1CNC(=O)C1CCCN(C(=O)c2cnn(-c3ccc(F)cc3)c2-n2cccc2)C1 (stereo not drawn)	/	/	/	-22%[46.1 µM]
CCCc1cc2c(=O)c(-c3ccccn3)c(C)oc2cc1O	11	14%	39	25%
Cc1nc2oc3ccc(Cl)cc3c(=O)c2cc1C(=O)O	-3	19%	-3	5%
CCOc1ccc(NC(=O)Cn2cnc3sc(C)c(S(=O)(=O)N4CCN(c5ccccc5OC)CC4)c3c2=O)cc1	/	?	/	-22%[46.1 µM]
COc1ccccc1NS(=O)(=O)c1ccc2c(c1)CCN2C(=O)CCC(=O)O	2	-17%[46.1 µM]	25	?
Cc1ccc(C(C)C)c(OCC#CCN2CCOCC2)c1	-4	/	/	/
COc1ccc(COC(=O)NNC(=O)c2ccccc2Cl)cc1	4	1%	56	4µM*
CC(=O)Nc1ccc(N=Cc2c(O)c(C(=O)Nc3ccccc3)cc3ccccc23)cc1	26	/	104*	/
Cc1noc(C)c1-c1ccc2ncnc(NCc3cccn3C)c2c1	1	/	-6	/
SMILES	Cycloheximide cs	MARV entry inh	Shiga toxin inh	LASV entry inh
Cc1cc(CN(C)C(=O)c2ccc3nc(Cc4ccccc4F)oc3c2)on1	46*	?	75*	?
CC(=O)NC(CC(=O)OCC(=O)Nc1ccc2c(c1)OCO2)c1ccccc1 (stereo not drawn)	1	-2%[46.1 µM]	19	-5%[46.1 µM]
CCOC(=O)c1ccc(N=Nc2c(C)c(C#N)c(O)[nH]c2=O)cc1	46*	12%[46.1 µM]	83*	5%[46.1 µM]
Cc1cc(C(=O)NCCC2=CCCCC2)no1	45*	?	91*	?
C/C(CC(=O)Nc1ccc(Cl)c(C(F)(F)F)c1)=N\NC(=O)c1ccccc1O	22*	18µM*	41	?
O=[N+]([O-])c1ccc(/C=C/c2ccncc2)cc1	30*	/	68*	/
Cc1ccc(S(=O)(=O)c2cc3cc(C(=O)Nc4ccc(C)cc4C)ccc3oc2=O)cc1	/	-3%[46.1 µM]	/	12%[46.1 µM]
CCn1cnc2cc(NCc3ccc(Br)cc3)ccc21	40*	?	67*	?
CCC(=O)c1ccc(OCC(O)CN(CCc2ccccc2)Cc2ccccc2)cc1 (stereo not drawn)	13	?	-1	16µM*
O=C(c1cnn(-c2cccc(F)c2)c1)c1ccccc1O	24*	?	100*	10%[46.1 µM]
COc1ccc(-c2noc(-c3cccnc3N3CCN(c4ccc(OC)cc4)CC3)n2)cc1	/	3%[46.1 µM]	/	13%[46.1 µM]
Cc1nc2ccc(NC(=S)N3CCCC3)cc2nc1C	4	/	18	/
CSc1nc(O)c(N=Nc2ccc(F)cc2F)c(=O)[nH]1	30*	/	54*	/
COc1ccc(C(=O)CCS(=O)(=O)c2ccc(C)cc2)cc1OC	-3	?	-11	?
